Screens as filed in PubChem.
Shown are actives, neighbours in structure and some others; about 11% of the full set was active somewhere.
Luciferase inh: inhibitors of firefly (Photinus pyralis) luciferase; Potency, µM (titrated, usually from 115 µM), actives largely listed as inhibitors; AID 1347043; purified P. pyralis luciferase, luminescence, biochemical; actives 2.5% (n = 76,000); P08659; active = well fitted curve in the direction sought with a large enough effect; inconclusive = small, poorly fitted or top-dose-only effect, or another doubt; inactive = no such curve, though single readings can be large; an effect the other way counts as inactive or inconclusive; also: % is scaled to controls: 0 for no effect and ±100 for the full control effect; nearly all actives have a fitted effect of over 65% in size
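FLuc 10nM, D-luciferin 10uM, ATP 10uM, Mg acetate 10mM, Tris acetate pH 7.5, Tween/BSA; cpd qHTS; enzyme added last; CCD luminescence.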
HEK cytotox: kills HEK 293 cells; HEK 293 viability, ATP luminescence (CellTiter-Glo), 48-72 h; AID 1345083; Potency, µM (titrated, usually from 115 µM), inactives show top-dose activity change, negative = cytotoxicity, usual class: inhibitors; actives 6.6% (n = 94,000); active = well fitted curve in the direction sought with a large enough effect; inconclusive = small, poorly fitted or top-dose-only effect, or another doubt; inactive = no such curve, though single readings can be large; an effect the other way counts as inactive or inconclusive; also: % is scaled to controls: 0 for no effect and ±100 for the full control effect; nearly all actives have a fitted effect of over 60% in size
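Viability of HEK 293 cells, plated at 250 cells/well, was judged by cellular ATP after compound treatment for 48 or 72 hr. Luminescence was imaged 10 min after CellTiter-Glo addition at room temperature.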
hNpr1 antagonist: antagonists of human natriuretic peptide receptor Npr1 | HEK293 hNpr1 GloSensor cGMP, ANP-stimulated luminescence | actives 1.6% (n = 76,000) | P16066 | AID 1347048 | Potency, µM (highest dose often 46.3 µM), for the others: top-dose activity change, negative = inhibition, hits mostly inhibitors; also: % is scaled to controls: 0 for no effect and ±100 for the full control effect; nearly all actives have a fitted effect of over 60% in size
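HEK293 cells stably expressing human Npr1 and cGMP GloSensor pGS-40F, loaded 2 h with 2% GloSensor reagent, given compound 30 min at room temperature. Luminescence read before and 20 min after 0.1 nM hNppA.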
NIH3T3 tox: kills NIH 3T3 cells; NIH 3T3 viability, CellTiter-Glo ATP luminescence, 48-72 h; Potency, µM (top dose mostly 96.7 µM), without a hit: top-dose activity change, negative = cytotoxicity, usual class: inhibitors; actives 4.3% (n = 94,000); AID 1345082; active = well fitted curve in the direction sought with a large enough effect; inconclusive = small, poorly fitted or top-dose-only effect, or another doubt; inactive = no such curve, though single readings can be large; an effect the other way counts as inactive or inconclusive; also: % is scaled to controls: 0 for no effect and ±100 for the full control effect; nearly all actives have a fitted effect of over 55% in size
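NIH 3T3 cells at 400 cells/well received 23 nL of compound by pintool and were incubated 48 or 72 h at 37 °C. Viability was read as ATP-coupled CellTiter-Glo luminescence.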
NPR1 antag cnf: confirmation of human Npr1 natriuretic peptide receptor antagonists; AID 1347044; actives 76% (n = 1,400); HEK293 hNpr1 cGMP GloSensor luminescence, ANP-stimulated; Potency, µM (doses to about 57.6 µM), for the others: top-dose activity change, negative = inhibition, hits mostly inhibitors; shares compounds with hNpr1 antagonist; also: nearly all actives have a fitted effect of over 70% in size
NPR2 antag: hNpr2 antagonism, selectivity versus Npr1; Potency, µM (top dose mostly 57.6 µM), for the others: top-dose activity change, negative = inhibition, hits mostly inhibitors; actives 67% (n = 1,400); shares compounds with hNpr1 antagonist; HEK293 hNpr2 GloSensor cGMP luminescence, CNP-stimulated; also: nearly all actives have a fitted effect of over 70% in size
FLuc counter: inhibits firefly luciferase, false Npr1 antagonist flag; shares compounds with hNpr1 antagonist; purified FLuc enzyme, luminescence, Km substrate; Potency, µM (doses to about 57.6 µM), for inactives: at the top dose activity change, negative = inhibition, hits mostly inhibitors; actives 0.7% (n = 1,400); active = well fitted curve in the direction sought with a large enough effect; inconclusive = small, poorly fitted or top-dose-only effect, or another doubt; inactive = no such curve, though single readings can be large; an effect the other way counts as inactive or inconclusive; also: 0% is about no effect
GloSensor ctrl: counter-screen for Npr1 antagonists: GloSensor control cell line. shares compounds with hNpr1 antagonist. HEK293 GloSensor cGMP, SNP-stimulated, luminescence. Potency, µM (highest dose often 57.6 µM), inactives show at the highest dose activity change, negative = inhibition, actives largely listed as inhibitors. actives 69% (n = 1,400). AID 1347051; also: % is scaled to controls: 0 for no effect and ±100 for the full control effect; nearly all actives have a fitted effect of over 70% in size
* hit, by the source's call; i = inactive; ? = inconclusive; / = no result given; [ ] = dose if it differs, or a comment. Unless noted, calls follow the shape of the full dose curve. Potency is read from the fitted curve at half-maximal effect.

SMILES	Luciferase inh	HEK cytotox	hNpr1 antagonist	NIH3T3 tox	NPR1 antag cnf	NPR2 antag	FLuc counter	GloSensor ctrl
COc1ccc(NC(=O)O[C@@H]2CO[C@H]3[C@@H]2OC[C@@H]3NC(=S)Nc2ccc(Cl)cc2)cc1	i	45µM*	13µM*	?	24µM*	?	1%	24µM*
Cc1noc(-c2ccc(OC3CN(C(=O)NCc4ccc(F)cc4)C3)cc2)n1	i	?	13µM*	?	27µM*	?	-1%	24µM*
COCc1cc(N2CCc3onc(-c4cccc5ccccc45)c3C2)ncn1	i	35µM*	13µM*	?	22µM*	?	0%	24µM*
O=C(NCc1ccccc1F)c1ccc2c(c1)CN(Cc1ccncc1)CCO2	i	?	13µM*	-36%	17µM*	17µM*	5%	11µM*
COc1ccc(NC(=O)C2CCN(C(=O)c3ncn4c3COC(c3ccc(OC)cc3)C4)CC2)cc1 (stereo not given)	i	-14%	-8%	-21%	/	/	/	/
COc1cccc(-c2ccc(CN3C4CCC3CN(C(=O)c3ccncc3)C4)cc2)c1	/	?	/	?	12µM*	15µM*	-4%	14µM*
Cc1cn2nc(C(=O)N3CCC(NC(=O)c4ccc(C)s4)CC3)cc2c(=O)[nH]1	i	0%	16%	-7%	/	/	/	/
COc1cccc(-c2noc(CC3CCN(C(=O)c4ccc(C(C)C)cc4)CC3)n2)c1	i	35µM*	10µM*	?	14µM*	17µM*	-5%	14µM*
COCCNC(=O)[C@@H]1CCCN1c1nccc(Nc2ccccc2Cl)n1	/	-30%	/	-28%	/	/	/	/
COc1ccc(C(C)NC(=O)C2CCN(c3cc(C(F)(F)F)ncn3)CC2)cc1 (stereo not given)	i	?	16µM*	?	24µM*	27µM*	2%	22µM*
O=C(O)c1ccc(CN2CC[C@@H](c3ccc4ccccc4c3)[C@H](O)C2)cc1	i	0%	0%	i	/	/	/	/
NS(=O)(=O)c1ccc(CCNC(=O)c2cc3n(n2)CC(c2ccc(Cl)cc2)OC3)cc1 (stereo not given)	i	45µM*	14µM*	?	24µM*	?	1%	24µM*
Cc1nn2c(c1-c1ccccc1-c1ccccc1)N(CCC(C)C)CCC2	i	7.9µM*	1.6µM*	8.9µM*	0.99µM*	1.6µM*	-14%[86.2 µM]	0.79µM*
O=C(c1cnc2n[nH]c(-c3ccccc3)c2n1)N1CCOCC1	i	?	-11%[70.6 µM]	?	/	/	/	/
CC(C)CNC(=O)c1nc2sccn2c1-c1cccc(C(F)(F)F)c1	/	-10%	/	-32%	/	/	/	/
COCCCNC(=O)c1cc(-c2cc(Cl)cc(Cl)c2)c2nncn2n1	/	-15%	/	?	/	/	/	/
COCCCNC(=O)c1ccc2nnc(-c3cccc(C(F)(F)F)c3)n2c1	/	-9%	/	-23%	/	/	/	/
O=C(NC1CCCc2c1cnn2-c1ccc(F)cc1F)c1ccsc1 (stereo not given)	i	?	11µM*	?	22µM*	19µM*	-2%	17µM*
O=C(c1cc(-c2ccc(F)cc2)nc2ccccc12)N1CCCC1c1nc(C2CCOCC2)no1 (stereo not given)	i	?	8%	?	/	/	/	/
